Measured values taken from the supplement of paper PMC7595190.
A number with no mark means an inactive call.

What was measured:
Experiment in all cases: CellTox Green cytotoxicity fluorescence relative to DMSO vehicle (fold of vehicle RFU); higher = more cell death (loss of membrane integrity), active = 2 or more
CMK = system: CMK
Summary of the method: (§1)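 Cytotoxicity, a measure of lost membrane integrity, is reported as fluorescence expressed as fold of the DMSO vehicle. For this, MV4-11, CMK and Kasumi-1 cells (4.0 × 10^4 per well) were seeded with CellTox Green reagent in 96-well black optical-bottom plates. Individual compounds from the Selleckchem apoptosis library, diluted in DMSO, were tested at final 0.01, 0.1 and 1 µM against a 0.1% DMSO vehicle. Fluorescence was read at Ex 485 nm and Em 520 nm after 24, 48 and 72 h at 37 °C, 5% CO2.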

Kasumi-1 = system: Kasumi-1
Summary of the method: as §1

MV4-11 = system: MV4-11
Summary of the method: as §1

Structure (SMILES)	CellTox Green cytotoxicity fluorescence (CMK; 0.01 µM, 24 h)	CellTox Green cytotoxicity fluorescence (CMK; 0.01 µM, 48 h)	CellTox Green cytotoxicity fluorescence (CMK; 0.01 µM, 72 h)	CellTox Green cytotoxicity fluorescence (CMK; 0.1 µM, 24 h)	CellTox Green cytotoxicity fluorescence (CMK; 0.1 µM, 48 h)	CellTox Green cytotoxicity fluorescence (CMK; 0.1 µM, 72 h)	CellTox Green cytotoxicity fluorescence (CMK; 1 µM, 24 h)	CellTox Green cytotoxicity fluorescence (CMK; 1 µM, 48 h)	CellTox Green cytotoxicity fluorescence (CMK; 1 µM, 72 h)	CellTox Green cytotoxicity fluorescence (Kasumi-1; 0.01 µM, 24 h)	CellTox Green cytotoxicity fluorescence (Kasumi-1; 0.01 µM, 48 h)	CellTox Green cytotoxicity fluorescence (Kasumi-1; 0.01 µM, 72 h)	CellTox Green cytotoxicity fluorescence (Kasumi-1; 0.1 µM, 24 h)	CellTox Green cytotoxicity fluorescence (Kasumi-1; 0.1 µM, 48 h)	CellTox Green cytotoxicity fluorescence (Kasumi-1; 0.1 µM, 72 h)	CellTox Green cytotoxicity fluorescence (Kasumi-1; 1 µM, 24 h)	CellTox Green cytotoxicity fluorescence (Kasumi-1; 1 µM, 48 h)	CellTox Green cytotoxicity fluorescence (Kasumi-1; 1 µM, 72 h)	CellTox Green cytotoxicity fluorescence (MV4-11; 0.01 µM, 24 h)	CellTox Green cytotoxicity fluorescence (MV4-11; 0.01 µM, 48 h)	CellTox Green cytotoxicity fluorescence (MV4-11; 0.01 µM, 72 h)	CellTox Green cytotoxicity fluorescence (MV4-11; 0.1 µM, 24 h)	CellTox Green cytotoxicity fluorescence (MV4-11; 0.1 µM, 48 h)	CellTox Green cytotoxicity fluorescence (MV4-11; 0.1 µM, 72 h)	CellTox Green cytotoxicity fluorescence (MV4-11; 1 µM, 24 h)	CellTox Green cytotoxicity fluorescence (MV4-11; 1 µM, 48 h)	CellTox Green cytotoxicity fluorescence (MV4-11; 1 µM, 72 h)
CCCCC(C=O)NC(=O)C(CC(C)C)NC(=O)C(CC(C)C)NC(C)=O (configuration not stated)	0.991	0.967	0.962	0.984	0.984	1.01	2.35 (active)	3.65 (active)	2.82 (active)	1.01	0.993	0.999	1.01	1	1	1.03	1.11	1.16	0.985	1.01	1.01	1.01	1.02	1.01	1.16	2.16 (active)	2.42 (active)
O=C1NC(=NCc2cccs2)S/C1=C\c1ccc2ncccc2c1	1.02	1.04	1.07	0.996	1	0.991	1.03	1.09	1.08	0.99	0.991	0.96	1.01	1.04	1	1.02	1.01	1.01	0.976	0.968	0.981	0.997	0.979	0.955	1.05	1.12	1.15
N#Cc1ccc(-c2c(-c3ncn[nH]3)sc(N3CCOCC3)c2C#N)c(F)c1	0.974	0.999	1.04	0.969	0.994	0.919	1.03	1.13	0.932	0.959	0.958	0.957	0.991	1.05	1.05	0.985	1.3	1.41	0.973	0.967	0.969	0.972	0.993	0.991	1.01	1.13	1.13
Nc1nc(F)nc2c1ncn2[C@@H]1O[C@H](CO)[C@@H](O)[C@@H]1O [Fludarabine]	1	1	1	0.981	0.982	0.939	0.976	0.961	0.907	0.951	0.991	0.986	0.99	0.99	0.984	1.02	1.01	1.03									
CC[C@H](NC(=O)[C@H](C)NC)C(=O)N1C[C@@H](O)C[C@H]1Cc1c(-c2[nH]c3cc(F)ccc3c2C[C@@H]2C[C@H](O)CN2C(=O)[C@H](CC)NC(=O)[C@H](C)NC)[nH]c2cc(F)ccc12 [Birinapant]	0.985	0.974	0.988	0.998	0.996	1	0.983	1.03	0.952	0.993	1.03	1.05	1.02	1.1	1.2	1.04	1.26	1.5	0.987	0.989	1	0.988	1.04	1.08	1.03	1.2	1.32
CCOC(=O)C1=C(N)Oc2ccc(Br)cc2C1C(C#N)C(=O)OCC (configuration not stated)	0.931	0.915	0.892	0.944	0.948	0.975	0.954	0.967	0.968	0.946	0.93	0.927	0.923	0.902	0.875	1.01	1.05	1.06	0.97	0.991	1.01	0.944	0.944	0.948	0.96	0.957	0.957
CCOc1cc(C(C)(C)C)ccc1C1=N[C@@](C)(c2ccc(Cl)cc2)[C@@](C)(c2ccc(Cl)cc2)N1C(=O)N1CCN(CCCS(C)(=O)=O)CC1	0.987	0.993	1.01	0.995	0.996	1	1.02	1.05	1.02	0.977	0.992	1.01	0.987	0.969	0.96	1.03	1.03	1.03	0.993	1.01	1.01	1.03	1.07	1.13	1.07	1.63	2.02 (active)
CN1CCN(Cc2ccc(Nc3ncc(Cl)c(Nc4ccccc4S(=O)(=O)N(C)C)n3)cc2)CC1	0.958	0.972	0.913	1.07	1.56	1.32	2.06 (active)	2.42 (active)	1.62	0.957	0.97	0.961	0.997	1.34	1.49	1.47	1.66	1.72									
O=C1C(=O)N(Cc2ccc(Cl)c(Cl)c2)c2ccccc21 [Apoptosis Activator 2]	1.01	1.02	1.01	1.03	1.04	1.02	0.981	1.01	0.986	0.997	1	1.01	1	0.985	0.971	1.02	1.04	1.04									
O=C1CCC(N2C(=O)c3ccccc3C2=O)C(=O)N1 (configuration not stated) [Thalidomide]	0.979	0.985	0.989	0.945	0.95	0.986	0.982	0.962	1.19	0.98	0.96	0.95	0.938	0.934	0.908	0.972	0.981	0.997									
COc1nc(OCc2cccc(-c3ccccc3)c2C)ccc1CNCCNC(C)=O [PD-1/PD-L1 inhibitor 2]	1.01	0.96	0.968	0.99	0.951	0.928	0.99	0.983	0.956	1	0.98	0.994	0.997	1.02	1.01	0.978	1	0.999									
CC(=O)N1c2ccc(-c3ccc(C(=O)O)cc3)cc2[C@H](Nc2ccc(Cl)cc2)C[C@@H]1C	0.995	1.1	0.996	1.2	1.71	1.37	1.33	1.93	1.57	0.959	0.98	1.03	1.06	1.36	1.49	1.09	1.66	1.92	0.931	0.997	1.17	0.975	1.43	2.03 (active)	1.09	1.87	2.28 (active)
O=C(O)CSc1cc(NS(=O)(=O)c2ccc(Br)cc2)c2ccccc2c1O	0.973	0.966	0.955	0.961	0.961	0.969	0.984	1.03	1.03	1.05	0.997	1.01	0.985	0.972	0.997	0.98	1.03	1.08									
